The subject of the test is Lefty1. The test is described as follows: Lefty1 protein binding to printed compounds – biochemical, small-molecule microarray, 635/667 nm fluorescence, primary screen (AID 1139). As to conditions: fluorescence 635/667, higher = more signal.
The compound `CCOC(=O)C1=NO[C@@]2(C=C(Br)C3(OCCCO3)[C@H]3O[C@H]32)C1` came in with a composite z-score of 1.04.

Compound `C#CCCCON=C1C[C@@H](O)[C@@H](O)[C@@H]2[C@@H]3C(=O)N(C(C)(C)C)C(=O)[C@@H]3CC[C@H]12` registered a composite z-score of -0.912.

With `CO[C@@H]1COC(=O)[C@@H](C)COC(=O)[C@@H](C)NC(=O)CC=C[C@@H]1C`, the composite z-score came out at 1.43.

In turn, `COC(=O)CC=C[C@@H](C)[C@@H](C=NO[C@H](C)c1cn([C@H](CO)Cc2ccccc2)nn1)NS(=O)(=O)c1ccc(C)cc1` returned a composite z-score of 0.19.

`O=C(C=Cc1ccc2c(c1)OCO2)c1ccc(F)cc1`: the composite z-score turned out to be 1.21.

In the case of `CCOC(=O)[C@H](CC(C)C)NC(=O)CCC1CC(OC(=O)NCc2cccc3ccccc23)CC2(CCCC(COC(=O)NCCOC)O2)O1` (stereo partly specified), the composite z-score was 0.436.

The compound `C[C@@H]1C=CCC(=O)OC[C@H]2O[C@@H](C=C[C@@H]2O)[C@H](C)C=CCC(=O)OC1` returned a composite z-score of 1.71.

With `CCOC(=O)[C@H](CC(C)C)NC(=O)CCC1CC(OC(=O)NCc2cccc3ccccc23)CC2(CCCC(COC(=O)NCCCN3CCCC3=O)O2)O1` (stereo partly specified), the composite z-score came to 0.925.

In the case of `CSCC[C@@H]1NC(=O)CC=C[C@@H](C)COC(=O)[C@@H](C)COC1=O`, the composite z-score is -0.0168.

Turning to `COc1ccc(O[C@H]2C=C[C@@H](c3ccccc3)O[C@@H]2CON=C(C)CCN2CCc3nc(-c4ccccc4)c(-c4ccccc4)cc3C2)cc1`, the composite z-score came out at 0.269.

Take `C=COC[C@@H]1CN2[C@@H](CC[C@@H](C)[C@@H]2c2ccc(Br)cc2)C(=O)O1`: the composite z-score was determined as 0.0005.

For the compound `COC(=O)CC=C[C@@H](C)[C@@H](C=NOCC[C@@H]1C=C[C@H](OC(C)=O)[C@@H](COC(C)=O)O1)NS(=O)(=O)c1ccc(C)cc1`, the composite z-score was found to be 0.36.

As for `CCc1cc2c(nc1CC)CCN(CCC(C)=NOC[C@H]1O[C@H](c3ccccc3)C=C[C@@H]1Oc1ccc(OC)cc1)C2`, the composite z-score was 0.568.

Consider `CC(C)CON=C1C[C@@H](O)[C@@H](O)[C@@H]2[C@@H]3C(=O)N(C4CCCCC4)C(=O)[C@@H]3CC[C@@H]12`, for which the composite z-score came out at 0.225.

`CCN1C(=O)[C@H]2[C@H]3[C@H](O)[C@H](O)CC(=O)[C@@H]3CC[C@H]2C1=O` gave a composite z-score of 0.547.

In turn, `COC(=O)C1=C(C)N(Cc2ccccc2)[C@]23O[C@](C(=O)OC)(C(=O)N2[C@@H]1c1ccccc1)C(C(=O)OC)=C3C(=O)OC` yielded a composite z-score of 1.09.

Turning to `CC(C)=NO[C@H](C)c1cn([C@H](CO)Cc2ccccc2)nn1`, the composite z-score came to 0.137.

For the compound `CON=Cc1ccc(C(=O)N2[C@H](c3ccc(C)cc3)[C@@H](C)CC[C@H]2C(=O)OC)cc1`, the composite z-score stood at 0.595.

`CCN1C(=O)[C@@H]2[C@H]3C(=CC[C@@H]2C1=O)C1(OCCCO1)[C@H]1O[C@H]1[C@H]3O` displayed a composite z-score of 0.946.

As to `O=C(NN=C1C[C@@H](O)[C@@H](O)[C@@H]2[C@@H]3C(=O)N(C[C@@H]4CCCO4)C(=O)[C@@H]3CC[C@@H]12)OCc1ccccc1`, the composite z-score was determined as 0.305.

On to `CC(CCN1CCc2nc(-c3ccccc3)c(-c3ccccc3)cc2C1)=NOC[C@@H](O)COCc1ccco1`, for which the composite z-score came to 1.03.

As for `O=C1[C@H]2[C@H]3[C@H](O)[C@H](O)CC(=NO[C@@H]4O[C@H](CO)[C@@H](O)[C@H](O)[C@H]4O)[C@H]3CC[C@H]2C(=O)N1c1cccc(Oc2ccccc2)c1`, the composite z-score came to 0.802.

The compound `O=C1C[C@@H](O)[C@@H](O)[C@@H]2[C@@H]3C(=O)N(Cc4ccc5c(c4)OCO5)C(=O)[C@@H]3CC[C@H]12` yielded a composite z-score of 0.428.

In the case of `COC(=O)[C@@H]1CC[C@@H](C)[C@H](c2ccc(Br)cc2)N1`, the composite z-score was -0.0352.

Compound `CCOC(=O)[C@H](CC(C)C)NC(=O)CCC1CC(OC(=O)NCCc2ccc(F)cc2)CC2(CCCC(COC(=O)NCC(c3ccccc3)c3ccccc3)O2)O1` (stereo partly specified) yielded a composite z-score of 0.875.

`COC(=O)[C@H](C)NC(=O)CCC1CC(OC(=O)NCc2ccc3c(c2)OCO3)CC2(CCCC(COC(=O)NCc3cccc(C(F)(F)F)c3)O2)O1` (stereo partly specified) yielded a composite z-score of 1.15.

Compound `CC(C)=CCCC(C)=CCON=C1C[C@@H](O)[C@@H](O)[C@@H]2[C@@H]3C(=O)N(C(C)(C)C)C(=O)[C@@H]3CC[C@@H]12` gave a composite z-score of 0.351.

The compound `Cc1ccc(S(=O)(=O)NC(CCc2ccccc2)CC(=O)C(C)(C)C)cc1` (stereo unspecified) registered a composite z-score of 0.625.

In turn, `C#CCCCON=C1C[C@@H](O)[C@@H](O)[C@@H]2[C@@H]3C(=O)N(c4ccc(F)cc4F)C(=O)[C@@H]3CC[C@H]12` displayed a composite z-score of 0.662.

`COC(=O)[C@H](C)NC(=O)CCC1CC(OC(=O)NCc2ccc3c(c2)OCO3)CC2(CCCC(COC(=O)NCCc3ccccc3OC)O2)O1` (stereo partly specified) registered a composite z-score of -0.0317.

The compound `CCCCC#C[C@@H]1C=C[C@H](Oc2ccc(C(=O)OC)cc2)[C@@H](COC(=O)OCC)O1` yielded a composite z-score of 0.309.

Compound `CO[C@@H]1C=CCC(=O)N2CCC[C@H]2C(=O)OC[C@@H](C)C(=O)OC[C@H]1C` gave a composite z-score of 0.925.

The compound `COC(=O)CC=C[C@@H](C)[C@H](OCc1cccc(-c2ccccc2)c1)C1CCCCC1` returned a composite z-score of 0.0133.

With `O=C1C2=CC[C@H]3C(=O)N(c4cccc(Oc5ccccc5)c4)C(=O)[C@H]3[C@H]2[C@H](O)[C@@H]2O[C@H]12`, the composite z-score was determined as 0.755.

In the case of `COC(=O)CC=C[C@@H](C)[C@@H](C=NO[C@@H](C)c1cc(-c2c(C)cc(C)cc2C)no1)NS(=O)(=O)c1ccc(C)cc1`, the composite z-score is -1.55.

In the case of `CCOC(=O)[C@H](CC(C)C)NC(=O)CCC1CC(OC(=O)NCCc2ccc(F)cc2)CC2(CCCC(COC(=O)NCC3CCCCC3)O2)O1` (stereo partly specified), the composite z-score was found to be 0.803.

The values are drawn from PubChem BioAssay.
